This is part of a sample that, as a whole, favours compounds with a hit. Of some 83,000 tested, about 20% had one in any assay.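 In brief: 96-well plates, 48 h treatment, single concentration, percent growth endpoint.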 Active and inactive are the calls of the source.

The test system of the assay is UO-31 renal. In words: NCI-60 one-dose screen, 48 h (100 = growth as untreated, 0 = no growth, -100 = all killed). The settings on record: 10 µM unless noted. As for the experimental part:
Growth inhibition of the UO-31 human tumor cell line is measured as a screen for anti-cancer activity. Cells are grown in 96 well plates and exposed to the test compound for 48 hours. Compounds are tested at a single concentration, which is 10^-5 M for most compounds. The reported endpoint is percent growth (GI% or GIPRCNT), where numbers from 0 - 100% represent growth inhibition, and numbers from -100% - 0 represent cell death. For example, a value of 40 represents 60% growth inhibition. A value of 0 means no net growth occurred over the course of the experiment. A value of -40 indicates 40% of cells at the beginning of the experiment died by the end of the experiment. A value of -100 means all cells are dead at the end of the experiment.
NCI-60 Human Tumor Cell Lines Screen was performed using the standard one-dose NCI protocol, which is described in more detail at https://dtp.cancer.gov/discovery_development/nci-60/default.htm.
Compounds with GIPRCNT values below 10 were considered active. Activity score was based on GIPRCNT using the following formula: […]
Score is 0 for GIPRCNT values of 100 or above, 50 for GIPRCNT values of 0, and 100 for GIPRCNT values of -100.
For the compound `COc1ccc2c(c1)c(-c1nc(-c3c[nH]c4ncccc34)cs1)cn2CCCCN1CCCCC1`, the growth is -87.6% (active).

With `CC(C)OC(=O)[C@H](C)NP(=O)(Oc1ccccc1)C1CCCN(O)C1=O` (stereo not given in full), the growth was 86.2% (inactive). The result for `CCCCCCCOC(C(=O)OCCN(CC)CC)(c1ccccc1)c1ccccc1` reads 69% (inactive). Take `COc1cc(C=Nc2cccc(Br)c2)ccc1N(CCCl)CCCl`: the growth was 69.1% (inactive). Next, `CC1=C(O)[C@@](C)(CCCCC[C@H](C)CCCCc2ccc(O)cc2)OOC1=O`: 68.8% (inactive); `C/C(=C\c1ccn(-c2ccc(N)cc2)n1)[C@@H]1C[C@@H]2O[C@]2(C)CCC[C@H](C)[C@H](O)[C@@H](C)C(=O)C(C)(C)[C@@H](O)CC(=O)O1`: 38.5% (inactive); `Cc1ccc(C(=O)NCCCOc2ccc(N3C(N)=NC(N)=NC3(C)C)cc2Cl)cc1S(=O)(=O)F`: 105% (inactive). Next, `CC(CO)NC1CCCCC1` (stereo not given): 86.8% (inactive); `O=[N+]([O-])c1cnc[nH]1`: 94.8% (inactive). Next, `N#C[Se]Cc1cc(-c2ccccc2)n(-c2ccc(S(N)(=O)=O)cc2)n1`: -25.6% (active); `CCOC(=O)N[C@H]1CCc2c(Br)c(OC)c(OC)c(OC)c2-c2ccc(SC)c(=O)cc21`: 27.3% (inactive); `CCC1(C)CC(CCNCc2ccccc2O)(c2ccc(C)cc2)CCO1` (stereo not given): 101% (inactive).

Turning to `CCOC(=O)[C@@H](C)C[C@H](Cc1ccccc1)NC(=O)c1csc([C@@H](C[C@H](C(C)C)N(C)C(=O)[C@@H](NC(=O)[C@H]2C[C@H](O)CCN2C)C(C)C)OC(C)=O)n1`, the growth is 36.1% (inactive). Next, `CC(C)=CCc1c(O)c(C(=O)CC(C)C)c(O)c2c(-c3ccccc3)cc(=O)oc12`: 44.9% (inactive); `CCOC(=S)S[C@H]1C[C@@H]2[C@H](CC[C@]3(C)C(=O)CC[C@@H]23)[C@@]2(C)CCC(=O)C=C12`: 97.3% (inactive). Next, `C[S+]1C=Cc2ccccc2C1c1ccc(Cl)cc1` (stereo not given): 75.6% (inactive); `C=C1[C@@H](C)[C@H]2[C@H](Cc3ccccc3)NC(=O)[C@]23[C@@H](O)/C=C/[C@@](C)(O)C(=O)[C@@H](C)C/C=C/[C@H]3[C@@H]1O`: 31.6% (inactive); `CN1C(=O)N[C@H]2[C@@H]3NC(=O)c4ccc(Br)n4[C@@H]3C[C@]21O`: 9.15% (active). The result for `C1CCC([PH+](C2CCCCC2)C2CCCCC2[PH+](C2CCCCC2)C2CCCCC2)CC1.[Au].[CH-]1CCCCC1CC1CCCC[N-]1` (stereo not given) reads -81.4% (active); that for `O=C1NC(=O)C(=Cc2cn(C(=O)c3ccccc3)c3ccccc23)C(=O)N1`, 64.2% (inactive); that for `COc1ccc(N(CC(=O)NCCC[Te]c2ccccc2)C(=O)CCSC2=C(C)C(=O)c3ccccc3C2=O)cc1`, -29.3% (active). For the compound `CC12CCC3C(C=CC4=C(N)C(=O)CCC43C)C1CCC2=O` (stereo not given), the growth is 64.6% (inactive). Regarding `CN(C)C(=O)Oc1ccccc1-c1ccccc1`, the growth is 86.3% (inactive).

Regarding `Brc1ccc2c(c1)c(-c1nc(-c3c[nH]c4ncccc34)cs1)cn2CCN1CCCCC1`, the growth was 44.8% (inactive). Next, `COC(=O)[C@@H](C)C[C@H](Cc1ccccc1)NC(=O)c1csc([C@@H](C[C@H](C(C)C)N(C)C(=O)[C@@H](NC(=O)[C@H]2CCCCN2C)C(C(F)(F)F)C(F)(F)F)OC(C)=O)n1`: 33.1% (inactive).

`COc1ccc2nc(NC(=O)COc3cc(/C=C\c4cc(OC)c(OC)c(OC)c4)ccc3OC)sc2c1`: the growth is 14.7% (inactive). The result for `COc1ccc2c(c1)c(C1(O)CC(CSC#N)OC1=O)cn2C(=O)c1ccc(Cl)cc1` (stereo not given) reads 78.5% (inactive); that for `C/C(=C\c1ccn(-c2ccc(N)c(F)c2)n1)[C@@H]1C[C@@H]2O[C@]2(C)CCC[C@H](C)[C@H](O)[C@@H](C)C(=O)C(C)(C)[C@@H](O)CC(=O)O1`, 36.9% (inactive). Next, `CO[C@H]1CC[C@@]2(C)C(=CC[C@@H]3[C@@H]2CC[C@]2(C)C(=O)C(=O)C[C@@H]32)C1`: 86.9% (inactive); `Fc1c[c-]c(-c2ccccn2)c(F)c1.[CH3-].[Pt+2].c1ccc([PH+](c2ccccc2)c2ccccn2)cc1`: -71.9% (active); `CC12CCC3C(CCC4Cc5[nH]c6ccccc6c5CC43C)C1CCC2O` (stereo not given): 56.9% (inactive). The result for `O=P(Oc1ccc(Cl)cc1)(N1CC1)N1CC1` reads 61.1% (inactive). As to `CC1CCCC(C[N+](C)(C)C)C1=O` (stereo not given), the growth is 73.5% (inactive). Next, `CC1=C(CN)C2=C(C)C3(CC3)[C@@](C)(O)C(=O)C2=C1`: 90.3% (inactive); `COc1cccc(C=NC(Cc2cnc[nH]2)C(=O)O)c1O` (stereo not given): 84.1% (inactive); `Nc1ncnc2n[nH]nc12`: 35.9% (inactive). The result for `O=C(CC1(O)C(=O)N(Cc2ccccc2)c2ccc(Br)cc21)c1ccc(C(=O)NCC2CCC3(CC2)OOC2(CCCCC2)OO3)cc1` (stereo not given) reads -73.3% (active); that for `COc1cc2c(c(OC)c1OC)-c1ccc([O-])c(=O)cc1[C@@H](NC(C)=O)CC2.COc1cc2c(c(OC)c1OC)-c1ccc([O-])c(=O)cc1[C@@H](NC(C)=O)CC2.[Cu+2]`, 22.2% (inactive). For the compound `Nc1ccc(Cl)cc1`, the growth is 94.9% (inactive). Regarding `COC(=O)[C@@H](C)C[C@H](Cc1ccccc1)NC(=O)c1csc([C@@H](C[C@H](C(C)C)N(C)C(=O)[C@@H](NC(=O)[C@H]2CCCCN2C)C(C)C)OC(C)=O)n1`, the growth was 42% (inactive).

The values are drawn from PubChem BioAssay (NCI).
